Reference: PubChem BioAssay (NCATS)
Records with an inconclusive call do not appear. Calls of active or inactive are those of the source. Unless noted, calls come from the whole dose curve; as a rule, active = well fitted curve in the direction sought with a large enough effect; inconclusive = small, poorly fitted or top-dose-only effect, or another doubt; inactive = no such curve, though single readings can be large; an effect the other way counts as inactive or inconclusive.

Legend:
[1] = qHTS drug screen for cell cycle checkpoint inhibitors in PARPi-resistant BRCA-mutant ovarian cancer cell lines. (AID 1963452; calls by dose curve); settings: PEO1/OlaR viability, CellTiter-Glo luminescence, 96 h, stronger effect = lower value
In short: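 PEO1, PEO4 and PEO1/OlaR ovarian cancer cells, 600 per well, exposed 96 h at 37C to a dilution series. Viability read by CellTiter-Glo luminescence, normalized to DMSO and empty wells; activity summarized as Z-AUC.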

[2] = biological target: ATP-dependent 6-phosphofructokinase (Trypanosoma brucei brucei) (UniProt O15648); assay: qHTS Assay to Find Inhibitors of T. brucei phosphofructokinase: hit validation (AID 492961);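 note: luminescence reports ADP formed as PFK phosphorylates fructose-6-phosphate with ATP; % is set by controls: 0 for no effect and ±100 for the full control effect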; settings: T. brucei PFK, ADP-Glo luminescence; series mostly up to 51.4 µM
Chain of ATP-dependent 6-phosphofructokinase (Trypanosoma brucei brucei) (O15648 whole entry, looked up): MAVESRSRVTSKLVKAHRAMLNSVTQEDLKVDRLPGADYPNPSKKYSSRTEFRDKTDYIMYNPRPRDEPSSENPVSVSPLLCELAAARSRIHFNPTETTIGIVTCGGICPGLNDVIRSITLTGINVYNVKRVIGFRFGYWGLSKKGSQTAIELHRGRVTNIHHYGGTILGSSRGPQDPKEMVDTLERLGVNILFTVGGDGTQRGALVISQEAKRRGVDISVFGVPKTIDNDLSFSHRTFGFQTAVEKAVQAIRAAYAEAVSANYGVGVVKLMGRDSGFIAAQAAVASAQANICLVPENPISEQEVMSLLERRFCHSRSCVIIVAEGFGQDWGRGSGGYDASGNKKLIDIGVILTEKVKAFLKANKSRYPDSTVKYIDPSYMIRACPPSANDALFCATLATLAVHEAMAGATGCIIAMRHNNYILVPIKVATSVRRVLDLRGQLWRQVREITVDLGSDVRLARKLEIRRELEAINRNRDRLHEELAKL
In short: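 Measures ADP output of PFK (1.25 nM) at 0.1 mM ATP, 0.5 mM F6P, pH 8.0 TEA buffer with 5 mM MgCl2. No-enzyme wells define full inhibition; uninhibited enzyme wells define zero.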

3D7 = assay: qHTS profiling for inhibitors of Plasmodium falciparum proliferation (AID 504749); note: nearly all actives have a fitted effect of over 60% in size; note: potency is the fitted concentration of half-maximal effect; settings: P. falciparum in erythrocytes, SYBR Green DNA, 72 h; series mostly up to 28.7 µM
In short: (§1)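 SYBR Green fluorescence of parasite DNA, read after lysis and overnight dark incubation, measured growth over 72 h in erythrocyte culture at 0.3% parasitemia and 2.5% hematocrit. Data normalised to DMSO and 0.29 uM artemisinin, with plate-drift correction.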

C2A = assay: as above; settings: P. falciparum in erythrocytes, SYBR Green DNA, 72 h; series mostly up to 28.7 µM
In short: as §1

CP201 = assay: as above; settings: P. falciparum in erythrocytes, SYBR Green DNA, 72 h; series mostly up to 28.7 µM
In short: as §1

CP217 = assay: as above; settings: P. falciparum in erythrocytes, SYBR Green DNA, 72 h; series mostly up to 28.7 µM
In short: as §1

CP237 = assay: as above; settings: P. falciparum in erythrocytes, SYBR Green DNA, 72 h; series mostly up to 28.7 µM
In short: as §1

CP250 = assay: as above; settings: P. falciparum in erythrocytes, SYBR Green DNA, 72 h; series mostly up to 12.8 µM
In short: as §1

CP252 = assay: as above; settings: P. falciparum in erythrocytes, SYBR Green DNA, 72 h; series mostly up to 12.8 µM
In short: as §1

CP256 = assay: as above; settings: P. falciparum in erythrocytes, SYBR Green DNA, 72 h; series mostly up to 28.7 µM
In short: as §1

CP262 = assay: as above; settings: P. falciparum in erythrocytes, SYBR Green DNA, 72 h; series mostly up to 28.7 µM
In short: as §1

CP266 = assay: as above; settings: P. falciparum in erythrocytes, SYBR Green DNA, 72 h; series mostly up to 12.8 µM
In short: as §1

CP286 = assay: as above; settings: P. falciparum in erythrocytes, SYBR Green DNA, 72 h; series mostly up to 28.7 µM
In short: as §1

CP315 = assay: as above; settings: P. falciparum in erythrocytes, SYBR Green DNA, 72 h; series mostly up to 28.7 µM
In short: as §1

FAB9 = assay: as above; settings: P. falciparum in erythrocytes, SYBR Green DNA, 72 h; series mostly up to 28.7 µM
In short: as §1

GB4 = assay: as above; settings: P. falciparum in erythrocytes, SYBR Green DNA, 72 h; series mostly up to 28.7 µM
In short: as §1

HB3 = assay: as above; settings: P. falciparum in erythrocytes, SYBR Green DNA, 72 h; series mostly up to 28.7 µM
In short: as §1

N140 = assay: as above; settings: P. falciparum in erythrocytes, SYBR Green DNA, 72 h; series mostly up to 28.7 µM
In short: as §1

P93_24 = assay: as above; settings: P. falciparum in erythrocytes, SYBR Green DNA, 72 h; series mostly up to 28.7 µM
In short: as §1

[3] = biological target: Glucocorticoid receptor (Homo sapiens) (UniProt P04150); assay: GR-GFP Redistribution (AID 450;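 active = compounds whose dose series gives a full or clear partial fitted curve of increased nuclear translocation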; note: potency is the fitted concentration of half-maximal effect); settings: U2OS GR-GFP nuclear translocation, laser cytometry, 2 h
Chain of Glucocorticoid receptor (Homo sapiens) (P04150 whole entry, looked up): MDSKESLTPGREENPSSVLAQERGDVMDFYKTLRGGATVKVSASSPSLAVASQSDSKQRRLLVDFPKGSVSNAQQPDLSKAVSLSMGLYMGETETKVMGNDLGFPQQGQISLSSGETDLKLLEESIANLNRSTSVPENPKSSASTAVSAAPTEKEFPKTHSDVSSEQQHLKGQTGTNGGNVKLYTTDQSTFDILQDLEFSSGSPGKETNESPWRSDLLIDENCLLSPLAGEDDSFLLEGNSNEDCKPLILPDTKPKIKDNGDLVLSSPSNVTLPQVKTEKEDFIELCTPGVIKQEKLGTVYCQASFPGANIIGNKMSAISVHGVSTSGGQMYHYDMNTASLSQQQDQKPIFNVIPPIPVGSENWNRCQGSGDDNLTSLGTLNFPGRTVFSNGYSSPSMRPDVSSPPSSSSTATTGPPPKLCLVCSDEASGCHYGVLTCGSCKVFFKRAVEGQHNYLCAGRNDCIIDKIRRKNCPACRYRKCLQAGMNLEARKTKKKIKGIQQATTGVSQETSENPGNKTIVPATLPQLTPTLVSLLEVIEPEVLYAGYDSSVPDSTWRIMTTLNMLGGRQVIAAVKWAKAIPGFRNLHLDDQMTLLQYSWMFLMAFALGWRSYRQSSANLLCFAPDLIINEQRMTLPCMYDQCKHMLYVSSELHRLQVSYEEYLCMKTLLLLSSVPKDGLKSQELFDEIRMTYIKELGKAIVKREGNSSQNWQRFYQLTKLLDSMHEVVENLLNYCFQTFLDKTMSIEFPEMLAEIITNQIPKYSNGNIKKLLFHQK

Cn1c(CCCCCCC(=O)NO)nc2cc(N(CCCl)CCCl)ccc21
-0.482: Z-AUC ([1]; measured here: PEO1 parental Z-AUC)
-0.0287: Z-AUC ([1]; measured here: PEO4 Z-AUC)
inactive: Z-AUC [1] -0.877

C[C@]12CC[C@H]3[C@@H](CCC4=CC(=O)CC[C@@]43C)[C@@H]1CC[C@@H]2O
inactive: Potency [2] | Potency (3D7) | Potency (C2A) | Potency (CP201) | Potency (CP217) | Potency (CP237) | Potency (CP250) | Potency (CP252) | Potency (CP256) | Potency (CP262) | Potency (CP266) | Potency (CP286) | Potency (CP315) | Potency (FAB9) | Potency (GB4) | Potency (HB3) | Potency (N140) | Potency (P93_24)

Cc1nnc2ccc(-c3cccc(C(F)(F)F)c3)nn12
inactive: Potency [3] > 46 µM

Clc1ccc([C@@H](OCCN2CCCCC2)c2ccccc2)cc1
active: Potency (CP286) 3.55 µM | Potency (GB4) 5.73 µM | Potency (HB3) 7.94 µM | Potency (N140) 3.98 µM | Potency (P93_24) 3.55 µM
inactive: Potency [3] > 20.6 µM | Potency [2] | Potency (3D7) | Potency (C2A) | Potency (CP201) | Potency (CP217) | Potency (CP237) | Potency (CP250) | Potency (CP252) | Potency (CP256) | Potency (CP262) | Potency (CP266) | Potency (CP315) | Potency (FAB9)

CC(=O)N[C@@H]1CCSC1=O
inactive: Potency [3] > 20.6 µM

CC[C@]1(c2cccc(O)c2)CCCCN(C)C1
active: Potency (CP237) 3.16 µM | Potency (GB4) 4.55 µM | Potency (N140) 3.98 µM
inactive: Potency [3] > 20.6 µM | Potency [2] | Potency (3D7) | Potency (C2A) | Potency (CP201) | Potency (CP217) | Potency (CP250) | Potency (CP252) | Potency (CP256) | Potency (CP262) | Potency (CP266) | Potency (CP286) | Potency (CP315) | Potency (FAB9) | Potency (HB3) | Potency (P93_24)
